The text below walks through data of ChEMBL document CHEMBL3988442, “University of Dundee, Small-Polar-MMV Screening Library” (2021).

In the first test the target is T1, Aspartate--tRNA(Asp/Asn) ligase (Mycobacterium tuberculosis (strain ATCC 25618 / H37Rv)) (UniProt P9WFW3). Further: in the data most compounds retested in dose-response had high values.
T1 sequence (whole entry): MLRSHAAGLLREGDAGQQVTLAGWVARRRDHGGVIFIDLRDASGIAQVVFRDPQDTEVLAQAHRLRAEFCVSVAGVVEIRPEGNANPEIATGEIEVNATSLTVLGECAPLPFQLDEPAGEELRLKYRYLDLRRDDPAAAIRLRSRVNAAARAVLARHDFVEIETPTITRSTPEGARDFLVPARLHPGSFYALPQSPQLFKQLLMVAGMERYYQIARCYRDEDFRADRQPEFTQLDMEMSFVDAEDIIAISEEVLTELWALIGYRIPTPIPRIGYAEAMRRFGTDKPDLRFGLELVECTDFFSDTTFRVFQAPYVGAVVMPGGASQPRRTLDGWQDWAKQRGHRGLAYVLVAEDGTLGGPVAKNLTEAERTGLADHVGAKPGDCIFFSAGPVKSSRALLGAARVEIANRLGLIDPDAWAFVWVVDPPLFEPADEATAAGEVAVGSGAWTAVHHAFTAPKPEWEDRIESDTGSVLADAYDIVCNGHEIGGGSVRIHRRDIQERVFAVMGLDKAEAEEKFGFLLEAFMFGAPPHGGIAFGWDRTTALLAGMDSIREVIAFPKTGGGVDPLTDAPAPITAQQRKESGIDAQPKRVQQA
The test can be described thus: Assay for Asp RNA synthetase-1 from Mycobacterium tuberculosis. It is filed as functional. Details: scale not given: direction of the effect not stated beside the values. The following applies: 30 µM.
With `Cc1ccc(C)c(OC2CCN(C(=O)c3ccc(O)nc3)CC2)c1`, the Percent Effect is -0.922%.

Regarding `CN1CCC(NC(=O)NCCNc2ccccn2)CC1`, the Percent Effect amounted to 0.524%.

As to `COc1ccc(C2CCCN2C(=O)CCNc2ncccn2)cc1` (stereo unspecified), the Percent Effect came to 5.17%.

Consider `CCc1ncnc2c1CCN(C(=O)N1CCCC1)CC2`, for which the Percent Effect was determined as 1.98%.

As to `Cn1cc(-c2ncnc3c2CCN(C(=O)N2CCOCC2)CC3)cn1`, the Percent Effect is -8.2%.

In the case of `CNC(=O)C(NC(=O)c1nccn2ccnc12)c1ccc(F)c(F)c1` (stereo unspecified), the Percent Effect was found to be 0.0141%.

Consider `Cn1cnc(S(=O)(=O)NCCCN2CCOCC2)c1Cl`, for which the Percent Effect turned out to be 3.04%.

On to `N#Cc1cc(NS(=O)(=O)c2ccc(C(=O)O)cc2F)ccc1F`, for which the Percent Effect is 2.89%.

Consider `COc1cccc(OCC2CCCN(C(=O)c3cnc(C)nc3O)C2)c1` (stereo unspecified), for which the Percent Effect was -0.346%.

On to `CS(=O)(=O)c1snnc1C1CCN(Cc2ccncc2)CC1`, for which the Percent Effect was -6.42%.

`COCCNC(=O)NCc1ccc(OC(C)C)c(F)c1`: the Percent Effect was -1.07%.

Consider `CCn1cc(NC(=O)NCc2ccc3c(c2)OCCO3)cn1`, for which the Percent Effect was 1.48%.

Turning to `CCC(CC)c1cc(CNC(=O)N2CCCC(N(C)C)C2)on1` (stereo unspecified), the Percent Effect was -1.74%.

As to `Cc1ccccc1-c1cc(NC(=O)CC(C)C)n(CCO)n1`, the Percent Effect was -0.569%.

In the case of `CN(CCNC(=O)Nc1ccncc1)C1CCCCC1`, the Percent Effect turned out to be 1.25%.

For `Cc1ccc(-c2nc(CCNC(=O)CCN3CCOC3=O)co2)cc1`, the Percent Effect was -1.93%.

Consider `Cc1ccc(-c2noc(CN3CCOC(Cn4cncn4)C3)n2)cc1` (stereo unspecified), for which the Percent Effect is 3.79%.

`O=C1[C@@H]2CCN(Cc3ccoc3)C[C@@H]2OCCN1Cc1cccnc1`: the Percent Effect was -0.368%.

On to `Cc1ccc(C2CSCCN2C(=O)C2=CCCC2)o1` (stereo unspecified), for which the Percent Effect is 6.9%.

For `CC(NC(=O)c1cccs1)C(=O)NCc1cccnc1N1CCCCC1` (stereo unspecified), the Percent Effect was -3.06%.

Take `Cc1n[nH]c(C2CN(C(=O)CCc3ccsc3)CCO2)n1` (stereo unspecified): the Percent Effect was determined as 3.08%.

A further test concerns the target Shiga toxin 2 (Escherichia coli O157:H7) (UniProt P09385+P09386). Nature of the test: E. coli 0.157:H7 Shiga Toxin SOP - stx2 screening assay. The class given is functional. Details: scale not given: direction of the effect not stated beside the values. The note with it: 30 µM.
For `COCCNC(=O)CCc1c(C)nn(-c2nc(C)c(C)c(=O)[nH]2)c1C`, the Percent Effect was -2.84%.

On to `Cc1ccc(S(=O)(=O)NC2CNC(=O)C2)cc1C` (stereo unspecified), for which the Percent Effect stood at 9.86%.

Consider `COc1c(C2CCCN2Cc2csc(C(C)C)n2)c(C)nn1C` (stereo unspecified), for which the Percent Effect was -10.7%.

Turning to `Cn1cnnc1C1CCN(C(=O)CCCOc2ccccc2F)CC1`, the Percent Effect was -1.48%.

Regarding `O=C(NCc1ccco1)[C@@H]1CCO[C@@H]2CCN(c3ccncn3)C[C@H]21`, the Percent Effect is -15.1%.

For the compound `COc1ccc(C)cc1S(=O)(=O)NCC(c1cccn1C)N(C)C` (stereo unspecified), the Percent Effect was 2.58%.

`CN(C)CCN1CCC2(CC1)CN(c1cccnc1)C(=O)CO2`: the Percent Effect is -5.11%.

For `Cc1cnn(CCC(=O)N2CCCN(c3cccnn3)CC2)c1`, the Percent Effect was -11.6%.

`O=C([C@H]1COC[C@H]2CN(Cc3ccco3)C[C@H]21)N1CCCO1`: the Percent Effect was -30.2%.

Turning to `Cc1cnn(CC2CN(CC(=O)Nc3sccc3C#N)CCO2)c1` (stereo unspecified), the Percent Effect came out at 27.5%.

On to `CC(C)Oc1cccc(C(=O)C2CCCN(C(=O)c3ncn[nH]3)C2)c1` (stereo unspecified), for which the Percent Effect was -0.343%.

For `Cc1nc(CN2CCc3ncnc(C)c3CC2)cs1`, the Percent Effect is -9.46%.

In the case of `Cn1nc2c(cc1=O)CN(Cc1coc(-c3cccs3)n1)CC2`, the Percent Effect was -29.8%.

`CCOCC(O)CN1CCN(C(=O)c2cnc3n[nH]c(C)c3c2)CC1` (stereo unspecified): the Percent Effect was 30.1%.

In the case of `CNC(=O)N1CC[C@H]2N(C)CC[C@@]2(C(=O)Nc2ccccc2)CC1`, the Percent Effect turned out to be 15.9%.

Take `Cc1nonc1CC(=O)N1C[C@@H]2CC[C@H](C1)N(Cc1ccccc1)C2=O`: the Percent Effect came out at 2.88%.

For the compound `O=C(CSc1nncs1)N1CCN(Cc2ccc(Cl)s2)CC1`, the Percent Effect was -5.37%.

Turning to `CSc1ccccc1C(C(=O)O)N1CCN(Cc2ccccn2)CC1` (stereo unspecified), the Percent Effect amounted to 17.4%.

As for `c1cnnc(N2CCCC(NCc3ccc(-n4ccnc4)cc3)C2)c1` (stereo unspecified), the Percent Effect was determined as 10.2%.

Turning to `Cc1ccc(C)c(OC2CCN(C(=O)c3ccc(O)nc3)CC2)c1`, the Percent Effect amounted to 26.4%.

Take `CN1CCC(NC(=O)NCCNc2ccccn2)CC1`: the Percent Effect was -5.67%.

Turning to `COc1ccc(C2CCCN2C(=O)CCNc2ncccn2)cc1` (stereo unspecified), the Percent Effect was -17%.

Consider `CCc1ncnc2c1CCN(C(=O)N1CCCC1)CC2`, for which the Percent Effect was -14%.

For `Cn1cc(-c2ncnc3c2CCN(C(=O)N2CCOCC2)CC3)cn1`, the Percent Effect was -1.95%.

Take `CNC(=O)C(NC(=O)c1nccn2ccnc12)c1ccc(F)c(F)c1` (stereo unspecified): the Percent Effect stood at 14.2%.

On to `Cn1cnc(S(=O)(=O)NCCCN2CCOCC2)c1Cl`, for which the Percent Effect was 18.7%.

On to `N#Cc1cc(NS(=O)(=O)c2ccc(C(=O)O)cc2F)ccc1F`, for which the Percent Effect came out at 9.05%.

With `COc1cccc(OCC2CCCN(C(=O)c3cnc(C)nc3O)C2)c1` (stereo unspecified), the Percent Effect turned out to be 2.77%.

For the compound `CS(=O)(=O)c1snnc1C1CCN(Cc2ccncc2)CC1`, the Percent Effect turned out to be 0.0805%.

With `COCCNC(=O)NCc1ccc(OC(C)C)c(F)c1`, the Percent Effect is 29.6%.

In the case of `CCn1cc(NC(=O)NCc2ccc3c(c2)OCCO3)cn1`, the Percent Effect is -43.3%.

Regarding `CCC(CC)c1cc(CNC(=O)N2CCCC(N(C)C)C2)on1` (stereo unspecified), the Percent Effect was found to be 9.62%.

As for `Cc1ccccc1-c1cc(NC(=O)CC(C)C)n(CCO)n1`, the Percent Effect is -1.82%.

Take `CN(CCNC(=O)Nc1ccncc1)C1CCCCC1`: the Percent Effect is -5.92%.

Take `Cc1ccc(-c2nc(CCNC(=O)CCN3CCOC3=O)co2)cc1`: the Percent Effect is -45.5%.

Regarding `Cc1ccc(-c2noc(CN3CCOC(Cn4cncn4)C3)n2)cc1` (stereo unspecified), the Percent Effect is 5.98%.

On to `O=C1[C@@H]2CCN(Cc3ccoc3)C[C@@H]2OCCN1Cc1cccnc1`, for which the Percent Effect was -11.5%.

As to `Cc1ccc(C2CSCCN2C(=O)C2=CCCC2)o1` (stereo unspecified), the Percent Effect is 5.19%.

As to `CC(NC(=O)c1cccs1)C(=O)NCc1cccnc1N1CCCCC1` (stereo unspecified), the Percent Effect worked out at 11%.

Consider `Cc1n[nH]c(C2CN(C(=O)CCc3ccsc3)CCO2)n1` (stereo unspecified), for which the Percent Effect is -2.19%.
